Drawing on PubChem BioAssay AID687014 (The Scripps Research Institute Molecular Screening Center, 2013), this text covers activation for 66 compounds.

The whole screen tested about 370,000 compounds, of which about 6,800 (1.8%) were called active. For the sample, actives were picked, then their nearest neighbours and some compounds at random. Values without a mark were called inactive.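 The calls were made as follows: active = activation above a cutoff set at the mean of all screened compounds plus 3 SD (cut at about 10% in these data); inactive = the rest.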

The subject of this assay is Nuclear hormone receptor DAF-12 (Heterodera glycines), GAL4 fusion. In words: hgDAF-12 GAL4 fusion reporter activation – cell-based, luminescence, HEK293, UAS-luciferase, primary screen (AID 687014).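 Also: 0% = DMSO wells and 100% = sodium butyrate wells.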 Particulars: HEK293 GAL4-hgDAF12 UAS-luciferase reporter, agonist luminescence; at 6.8 µM; hits give high values; normalized to butyrate control. For orientation: A reporter such as luciferase makes a cellular process visible.
With `O=C(c1ccccc1)c1ccc(-c2ccccc2C(=O)NC2CCCCN(Cc3ccc(Cl)cc3)C2=O)cc1` (stereo unspecified), the activation was 3.48%.

Consider `CCCCNC(=O)C[C@H]1C[C@@]2(C(=O)OC)C(=C[C@H](COCc3ccccc3)O[C@@H]2C)N(Cc2ccc(Cl)cc2Cl)C1=O`, for which the activation was 0.35%.

Turning to `CC1CC(=NNC(=O)C2COc3ccccc3O2)CC(C)(C)C1` (stereo unspecified), the activation was 3.29%.

For `CCC(c1nc2ccccc2[nH]1)n1c(=O)c(-c2cccs2)nc2ccccc21` (stereo unspecified), the activation was 1.53%.

As to `CNC(=O)c1sc(Nc2ccc(OCc3ccccc3)cc2)nc1C`, the activation was -1.9%.

Take `CCc1ccccc1S(=O)(=O)Cc1ccc(C(=O)NCCc2ccccc2)o1`: the activation was -1.29%.

Take `COc1ccc(S(=O)(=O)N[C@@H]2C=C[C@@H](CC(=O)N3CCc4ccccc4C3)O[C@@H]2CO)cc1`: the activation was -1.55%.

For `COc1ccc(/C=N/NC(=O)Cn2cc(C(F)(F)F)ccc2=O)cc1`, the activation is -5.01%.

`COC(=O)[C@]12C[C@H](CC(=O)NCCc3ccccc3OC)C(=O)N(Cc3ccccc3)C1=C[C@H](C(C)C)O[C@@H]2C1CC1`: the activation was -1.92%.

Take `COc1ccc(-c2csc(Cc3nc(O)cs3)n2)cc1`: the activation is 21.6% (active).

With `CN(Cc1nc2ccc(F)cc2[nH]1)Cc1nc(CC2CC2)no1`, the activation is -0.98%.

As for `COc1cc(C(=O)Nn2c(O)c(C3=c4ccccc4=NC3=O)sc2=S)ccc1O`, the activation was 5.04%.

As to `CN(CCNC(=O)c1cc2c(-c3ccccc3F)nn(C)c2s1)C1CCCCC1`, the activation is 4.97%.

For the compound `O=C(C(=O)N1CCC(CNS(=O)(=O)Cc2ccccc2)CC1)c1cc2ccccc2o1`, the activation was -2.92%.

For the compound `Cc1ccc(N(CC(=O)Nc2cc(C)cc(C)c2)S(=O)(=O)c2cccc3nonc23)cc1`, the activation was 1%.

Turning to `c1cnc(N2CCN(c3ccc4ccccc4n3)CC2)nc1`, the activation is 13.8% (active).

For the compound `CC(=O)Nc1cccc(-c2csc(Nc3cccc(C)n3)n2)c1`, the activation was 16.6% (active).

Take `O=C(NCCc1ccccc1)c1ccc(NC2=NC3CS(=O)(=O)CC3S2)cc1` (stereo unspecified): the activation was -1.54%.

Turning to `Cc1cnc(C(=O)N2CCCC(C(=O)c3ccc(C(F)(F)F)cc3)C2)cn1` (stereo unspecified), the activation is 19.4% (active).

For `O=C(Nc1cccc(F)c1)NC1CCCCCCC1`, the activation was 10.7% (active).

With `Cn1c(CC2Sc3ccccc3NC2=O)nnc1SCC(=O)c1ccc(Cl)cc1` (stereo unspecified), the activation is 2.7%.

Turning to `CC(C)C(C)NC(=O)COc1ncnc2ccccc12` (stereo unspecified), the activation was 1.57%.

As to `C=C(C)C#CC(Cc1ccccc1)NCC1CC1` (stereo unspecified), the activation was 1.34%.

Turning to `CCC(=O)Nc1ccc2c(c1)C(=O)N(C)[C@H]1CC[C@H](CC(=O)NCCOC)O[C@@H]1CO2`, the activation is -3.11%.

Take `COc1cc(SC)ccc1C(=O)Nc1cc(C)ccn1`: the activation is 15.5% (active).

Regarding `CCOC(=O)N1CCN(Cc2oc(CO)cc(=O)c2O)CC1`, the activation is 1.66%.

With `CCOc1c(N2CCCCC2)c(=O)c1=O`, the activation was -2.21%.

Regarding `COc1ccnc(C(=O)N2CCC(Oc3cccnc3)CC2)c1`, the activation was -2.68%.

As for `COC(=O)Cc1nnn2c1[C@H](C)[C@H](c1ccccc1Br)OCC2`, the activation is -0.72%.

Take `O=S1(=O)c2c(cccc2N2CCSCC2)Oc2ccccc2CN1Cc1cn(Cc2ccc(F)cc2)nn1`: the activation was -4.41%.

For the compound `O=[N+]([O-])c1cc2ccccc2nc1-c1ccccc1`, the activation was 4.98%.

Take `COc1cc2c(cc1OC)/C(=C/C(=O)c1ccc(NC(C)=O)cc1)NCC2`: the activation was 0.96%.

As to `CCN1C(=O)N[C@@H]2C[C@H](C(=O)N3CCCC3)[C@H](C)[C@H](c3ccccc3)C[C@@H]21`, the activation is 5.37%.

On to `CCN(CC)C(=O)CC[C@@H]1CC[C@]2(CCCN(S(=O)(=O)C3CCCCC3)C2)O1`, for which the activation is 0.45%.

Regarding `Cc1nc(NC(=O)C(C)(C)C)sc1[N+](=O)[O-]`, the activation was -4.82%.

Take `Cc1cc(O)c(NC(=O)c2ccc(C)c([N+](=O)[O-])c2)cc1C`: the activation is 14.1% (active).

`CCCN1C(=O)c2[nH]nc(-c3ccccc3)c2C1c1ccccc1` (stereo unspecified): the activation was -0.37%.

Take `NC(=O)c1ccccc1N=Cc1ccc2ccccc2c1`: the activation was 14.3% (active).

For `CCC(C)(C)NC(=O)C(c1ccc(O)cc1)N(C(=O)Cn1nnc2ccccc21)c1ccc(NC(C)=O)cc1` (stereo unspecified), the activation was -2.76%.

On to `Cc1ccc(S(=O)(=O)N(C)C)cc1NC(=O)COC(=O)C1COc2ccccc2O1` (stereo unspecified), for which the activation is 1.41%.

Consider `Cc1cc(=O)[nH]c(SCC(=O)Nc2ccc(Cl)cc2C)n1`, for which the activation was 1.76%.

For the compound `Cc1cccc(NC(=O)c2cc3c(C)nn(-c4ccccc4)c3s2)c1`, the activation is 3.47%.

For the compound `CN(C)CC(=O)N[C@@H]1C[C@@H]2O[C@H](CO)CC[C@@H]2O[C@@H]1CCc1ccc(C#Cc2ccccc2)cc1`, the activation was -6.4%.

Take `Cc1ccc2nc(-c3ccc(Br)cc3)cn2c1`: the activation is -6.8%.

As to `COc1cccc(C(=O)Nc2cc3c(cc2Br)OCCCO3)c1`, the activation was 13.2% (active).

With `CCOC(=O)c1cc2c(nc1NC(=S)Nc1ccccc1)CC(C)(CC)OC2` (stereo unspecified), the activation is -0.06%.

Turning to `O=Cc1cn(CCOc2ccc(F)cc2)c2ccccc12`, the activation was -2.45%.

Turning to `O=S1(=O)c2ccc(Br)cc2OC[C@@H](Cc2ccccc2)N1Cc1cn(Cc2ccco2)nn1`, the activation was -2.95%.

For `CCOC(=O)[C@]12CCCCC/C=C\1N(Cc1ccc(OC)cc1)C(=O)[C@H]2CC(=O)N1CCOCC1`, the activation was 4.14%.

Regarding `Cc1cc2c(=O)n(CC(=O)NCC(=O)Nc3ccc(C(C)C)cc3)cnc2s1`, the activation was 1.17%.

Take `O=C(NCC1COc2ccccc2O1)c1ccc(NC(=O)c2cc(F)ccc2F)cc1` (stereo unspecified): the activation was -2.39%.

With `CCOc1ncccc1C(=O)Nc1ccc2c(c1)OCCO2`, the activation was -3.84%.

For the compound `CN(C)c1ccc(/C=N/NC(=O)c2ccc(Cn3cc(Br)cn3)o2)cc1`, the activation was 5.9%.

Consider `O=C(Cn1c(N2CCN(C/C=C/c3ccccc3)CC2)nc2ccccc21)c1ccccc1`, for which the activation was -0.26%.

Turning to `CC(=O)c1sc(N/N=C\c2ccc(C)cc2)nc1C`, the activation was 11.2% (active).

For the compound `Cc1cc(NC(=O)Nc2ccccc2[N+](=O)[O-])no1`, the activation was 4.97%.

Consider `O=S(=O)(NCCc1csc(-c2ccccc2)n1)c1cccnc1`, for which the activation was -0.11%.

As to `Cc1ccccc1CS(=O)(=O)Cc1ccc(C(=O)Nc2ccc(Cl)cc2)o1`, the activation is -3.81%.

As for `N#CC1(Nc2ccc(-c3ccc(Cl)cc3)cc2)CCCC1`, the activation was 13.3% (active).

In the case of `C=CCN1C(=O)[C@@H](CC(=O)NCCCOCCCC)[C@]2(C(=O)OCC)CCCCC/C=C/12`, the activation was -2.8%.

Take `COC(=O)[C@]12C[C@H](CC(=O)NCc3cccc4ccccc34)C(=O)N(CCc3ccc(OC)c(OC)c3)C1=C[C@H](C1CCCC1)O[C@@H]2C`: the activation is -1.01%.

In the case of `Nc1cccc2c1C(=O)N(Cc1nnc(-c3ccccc3Br)o1)C2=O`, the activation is -2.29%.

Take `COc1ccc(/C=C2\CC3(OC(C)=O)CCCN2C3)cc1` (stereo unspecified): the activation was -5.68%.

As for `CCc1ccccc1NC(=O)CSc1nnc(-c2cccs2)o1`, the activation was 2.52%.

With `Cc1cc(NS(=O)(=O)c2ccc(NC(=O)CSc3nnc(SCc4ccc(F)cc4)s3)cc2)nc(C)n1`, the activation was 1.18%.

Take `CCC(NC(=O)C1C2C=CC3(CN(Cc4ccccc4)C(=O)C13)O2)c1ccccc1` (stereo unspecified): the activation is -3.86%.
